Compound activity: PubChem BioAssay, ICCB-Longwood Screening Facility, Harvard Medical School
Many of the other results were omitted from the sample, so hits are more common in it than they were.
CapD inh – blocks the Bacillus anthracis CapD enzyme | purified CapD enzyme, fluorescence intensity read-out; stronger effect = lower value | z-score (no concentration beside the values) | hit rate 0.23% among 140,000; in the data active means z-score mostly below about -2.9, no sharp cut-off; inactive means mostly above about -1.9
The depositor's hits bear a star; i = inactive.

SMILES	CapD inh
CC1=C(c2ccc(C)c(C)c2)S(=O)(=O)NC1=NCC(=O)NCc1ccc(C)o1	-1.1
CCN1C(=O)c2ccc(C(=O)Nc3ccc(C(=O)O)cc3)cc2C1=O	-0.21
CCOc1ccc(-n2c(=S)sc3c2nc(SCC(=O)N(CC)CC)n2c4ccccc4nc32)cc1	1.4
COC(=O)CCn1ccc(C)n1	0.74
N#Cc1ccc2c(c1)nc1c3ccc(C(=O)O)c4c(C(=O)O)ccc(c(=O)n21)c43	-1.1
O=C(c1ccc(Cl)cc1)N1CCSC1=S	-3.5*
COc1ccc(N/C=C/C(=O)c2ccc3noc(-c4ccccc4)c3c2)cc1	-2.1
O=C(O)c1ccc(C(=O)O)c2c(-c3ccc4c(=O)n5c6ccccc6nc5c5ccc(C(=O)O)c3c45)ccc(C(=O)O)c12	-8.4*
CCO/C=C1\c2cc([N+](=O)[O-])ccc2-c2c1cc([N+](=O)[O-])cc2[N+](=O)[O-]	-0.43
CC(C)c1nc2ccc(Cl)cc2c2c1C(=O)N(CCCN1CCCC1=O)C2=O	-0.48
Cn1cccc1/C=C1\CS/C(=C\c2cccn2C)C1=O	-0.27
O=C(c1cc(-c2ccco2)on1)N(C1CCCCC1)C1CCCCC1	9.6
CC(=O)Nc1ncnc2sc3c(c12)CCCC3	-8.8*
COCCNC(=O)c1ccc(-c2cnn(C)c2)nc1	1.6
ClC1=C(/C=N/OCc2ccc(Cl)cc2Cl)CCc2ccccc21	0.51
Cc1nn(CC(=O)NCc2ccc3c(c2)OCO3)c(=O)c2c1sc1ccccc12	0.41
COc1ccc(CN2CCCCCC2)cc1	0.38
O=C(O)CC(C(=O)O)N1C(=O)/C(=C/c2ccc(-c3ccc(Br)cc3)o2)SC1=S (stereo not drawn)	-4.5*
N#CC1=C(N)OC(C2CC2)=C(C#N)C1c1cccs1 (stereo not drawn)	2.5
CCC(CC)C(=O)N1c2ccc(C)cc2-c2c(ssc2=S)C1(C)C	0.095
CCN1CCN(C(=O)C2CCN(C(=O)c3cc4sccc4n3Cc3ccc(F)cc3)CC2)CC1	-0.095
CN1/C(=C\C=C2C(=O)c3ccccc3C2=O)Sc2ccccc21	-0.57
COC(=O)c1ccc(OC(=O)c2ccccc2)cc1	0.1
O=C1c2ccccc2-c2nnc(-c3cccs3)cc21	-0.33
CCN(CC)c1ccc(C(=O)NNC(=O)NCCNc2ccc([N+](=O)[O-])cn2)cc1	9.9
SMILES	CapD inh
O=c1oc(-c2cc3ccccc3s2)ns1	1.2
Cn1nc(C(C)(C)C)cc1C(=O)Nc1ccccc1	-0.19
O/N=C/c1c(-c2ccc(Cl)cc2)[nH]c2ccccc12	79
Cc1ccc(S(=O)(=O)N2CCC(c3nc4cc(C(=O)NCc5ccco5)ccc4n3C3CCCCC3)CC2)cc1	0.035
O=c1[nH]c(=S)c2c(n1N1CCOCC1)CCC2	-5*
CN(C)/C=C/C(=N)SCc1c(F)cccc1Cl	-3.8*
CC(C)Cn1c(CCC(=O)O)ccc1-c1ccccc1	5
O=C1CC(c2ccccc2)CC2=C1C(c1ccccc1)Nc1ccccc1N2 (stereo not drawn)	-2.2
CN1C(=O)/C(=C\C(=O)c2cccs2)c2ccccc21	-0.22
O=C(O)CCN1C(=O)SC(CC(=O)Nc2nccs2)C1=O (stereo not drawn)	0.14
N#Cc1ccc(NC(=O)CCC2CCCC2)cc1	-1.1
O=C1NC(=O)N(c2ccccc2)C(=O)/C1=C/C=C/c1ccco1	-1.1
O=C(CSc1cnccc1C(F)(F)F)N1CCN(Cc2ccccc2)CC1	-0.2
Nc1cc(CCCC(=O)O)sc1CCCC(=O)O	-10*
O=C(CCN1CCN(C2c3ccccc3-c3ccccc32)CC1)Nc1cccc(C(F)(F)F)c1	0
C=CCn1c(O)c(C=Nc2ccccc2)sc1=S	-2.7
Cc1cc(C)nc(Sc2ccc(NC(=O)NC(C)(C)C)cc2)n1	-0.59
C#CCCN1CCN(C(=O)Nc2ccc(F)cc2)CC1	0.92
Cc1ccc(S(=O)(=O)CCc2nc(S(=O)(=O)c3ccc(C)cc3)c(N(C)C)o2)cc1	-0.37
COc1cc(OC)cc(C2SC(N)=C(C#N)C(N)=C2C#N)c1 (stereo not drawn)	-0.59
O/N=C/c1c[nH]c2ccccc12	-0.78
O=c1c(C=Nc2cccc(F)c2)c(C(F)(F)F)[nH]n1-c1ccc([N+](=O)[O-])cc1	-0.39
O=C1S/C(=C\c2ccco2)C(=O)N1c1ccccc1	-2.4*
COc1ccccc1OCCOc1ccc([N+](=O)[O-])cc1-c1nc2sc3c(c2c(=O)[nH]1)CCCC3	-0.29
COc1ccc(N2CCN(C(=O)C(CC(C)C)NS(=O)(=O)c3ccc4c(c3)oc(=O)n4C)CC2)cc1 (stereo not drawn)	-0.57
SMILES	CapD inh
CN(C)c1ccc(C(=O)NNC(=O)OC/C=C/COCc2ccccc2)cc1	0.92
CCCN1C(=O)c2ccccc2C(C(=O)O)C1c1ccc(OC)cc1 (stereo not drawn)	0.45
O=C(O)CCCCc1cccs1	1.4
COc1ccc(-n2nc(C(=O)N3CCCC3)c3c4ccccc4n(C)c3c2=O)cc1	1.7
CN(C)c1ccc(/C=C(\C#N)C(N)=C(C#N)C#N)cc1	-0.45
COc1ccc(SCCC(=O)NCc2ccncc2)cc1	-2.1*
CC(=O)Nc1ccc2nc(NC(=O)C(C)(C)C)sc2c1	-0.36
N#C/C(=C\Nc1ccc(Br)cc1)c1nc(-c2ccccc2)cs1	-0.33
CCOC(=O)C1=C(c2ccccc2)S/C(=C2/C(=S)C(C)(C)N(C(=O)C(F)(F)F)c3ccc(OC)cc32)S1	-0.43
O=C(O)c1ccccc1NC(C(=O)O)c1ccccc1 (stereo not drawn)	102
O=C(Nc1ncc(Cc2cc(Cl)ccc2Cl)s1)C1CCCO1 (stereo not drawn)	i
COc1ccc(/C=C2\SC(=S)N(C(CC(=O)O)C(=O)O)C2=O)cc1 (stereo not drawn)	-3
Cc1ccc(/C=C2/C=CC(=O)O2)o1	-5.2*
CCOC(=O)c1sc(=S)n(CCc2ccccc2)c1N	-0.88
Nc1cccnc1N1CCOCC1	3.3
CSC(=CC(=O)c1ccco1)SC	-2.2
CCCCCOC(=O)C1=C(C)NC2(O)c3ccccc3C(=O)C12O (stereo not drawn)	0.79
CCC(=O)Nc1ncnc2sc3c(c12)CCCC3	-0.07
CN1c2ccsc2/C(=N/NC(=O)Cc2cccs2)CS1(=O)=O	-1.1
CCCNC(=O)Cn1nc(C)c2sc3ccccc3c2c1=O	-5.8*
CC(=S)/C=C1\Sc2ccccc2N1C	-5.3*
Cc1ccc(-c2nc(S(=O)(=O)c3ccc(C)cc3)c(N(C)C)o2)cc1	-0.24
O=C(O)CCC(=O)Nc1sccc1C(=O)Nc1ccccc1	0.14
O=C(NCCNc1ccc([N+](=O)[O-])cn1)NNC(=O)c1ccc([N+](=O)[O-])o1	-5.1*
CN1C(=O)/C(=C/c2cccn2C(C)(C)C)C(=O)NC1=S	-4.5*
SMILES	CapD inh
Cc1nn(CCCC(=O)N2CCCCC2)c(=O)c2c1sc1ccccc12	8.5
CCOC(=O)C1=C(C)NC(=O)NC1c1ccc(OS(=O)(=O)c2ccc(C)cc2)cc1 (stereo not drawn)	0.3
N=C(N)SCc1c(Cl)cccc1Cl	0.32
CC(C)(C)NC(=O)c1ccc2c(c1)C(=O)N(Cc1ccco1)C2=O	0.37
CN1CCN(c2cc(N(C)CCO)c([N+](=O)[O-])c3nonc23)CC1	-4.2*
CN1C(=O)NC(=O)/C(=C\C=C\c2ccco2)C1=O	-0.49
C=CCc1ccc(O)c(OC)c1	-10*
Cc1snc(S(=O)(=O)/C(C#N)=N/Nc2cccc(C(F)(F)F)c2)c1C#N	-2.5
